How the values were obtained:
Assay in all cases: PBM binding z-score (relative to random genomic background probes); higher = stronger binding; sequences stand for … in GC…GCGATTGACAGCGTAGAATGAAGG
[1] = test system: FXR:RXRa (NR concentration 270 nM, RXRa partner concentration 90 nM)
Procedure, shortened: (§1)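 Ligand-free nuclear receptor dimers were bound for 1 h to custom Agilent 4×180K protein-binding microarrays. Detection used antibodies against each partner (one per run). Binding z-scores rest on regression-normalized fluorescence, with random background probes as the reference.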

[2] = test system: LXRa:RXRa (NR concentration 270 nM, RXRa partner concentration 90 nM)
Procedure, shortened: as §1

[3] = test system: LXRa homodimer (NR concentration 270 nM)
Procedure, shortened: as §1

[4] = test system: LXRb:RXRa (NR concentration 270 nM, RXRa partner concentration 90 nM)
Procedure, shortened: as §1

[5] = test system: LXRb homodimer (NR concentration 270 nM)
Procedure, shortened: as §1

[6] = test system: PPARa:RXRa (NR concentration 270 nM, RXRa partner concentration 90 nM)
Procedure, shortened: as §1

[7] = test system: PPARg:RXRa (NR concentration 180 nM, RXRa partner concentration 90 nM)
Procedure, shortened: as §1

[8] = test system: PPARg:RXRa 270nM:90nM, anti-RXR (NR concentration 270 nM, RXRa partner concentration 90 nM)
Procedure, shortened: as §1

[9] = test system: PPARg:RXRa 30nM:10nM, anti-RXR (NR concentration 30 nM, RXRa partner concentration 10 nM)
Procedure, shortened: as §1

[10] = test system: PPARg:RXRa 90nM:30nM, anti-RXR (NR concentration 90 nM, RXRa partner concentration 30 nM)
Procedure, shortened: as §1

[11] = test system: PPARg:RXRa DBDmut IVT, anti-RXR (DBD mutation: RXRa K156A/R161A, NR concentration 270 nM, RXRa partner concentration 90 nM)
Procedure, shortened: as §1

[12] = test system: PPARg:RXRa IVT, anti-PPARg (NR concentration 270 nM, RXRa partner concentration 90 nM)
Procedure, shortened: as §1

[13] = test system: PPARg DBDmut:RXRa IVT, anti-PPARg (DBD mutation: PPARg1 K132A/R137A, NR concentration 270 nM, RXRa partner concentration 90 nM)
Procedure, shortened: as §1

[14] = test system: PPARg DBDmut IVT, anti-PPARg (DBD mutation: PPARg1 K132A/R137A, NR concentration 270 nM)
Procedure, shortened: as §1

[15] = test system: PPARg homodimer (NR concentration 180 nM)
Procedure, shortened: as §1

[16] = test system: PXR:RXRa (NR concentration 270 nM, RXRa partner concentration 90 nM)
Procedure, shortened: as §1

[17] = test system: PXR homodimer (NR concentration 270 nM)
Procedure, shortened: as §1

[18] = test system: RARa:RXR (NR concentration 270 nM, RXRa partner concentration 90 nM)
Procedure, shortened: as §1

[19] = test system: RARa homodimer (NR concentration 270 nM)
Procedure, shortened: as §1

[20] = test system: RARb:RXRa (NR concentration 270 nM, RXRa partner concentration 90 nM)
Procedure, shortened: as §1

Row | Sequence | PBM binding z-score [1] | PBM binding z-score [2] | PBM binding z-score [3] | PBM binding z-score [4] | PBM binding z-score [5] | PBM binding z-score [6] | PBM binding z-score [7] | PBM binding z-score [8] | PBM binding z-score [9] | PBM binding z-score [10] | PBM binding z-score [11] | PBM binding z-score [12] | PBM binding z-score [13] | PBM binding z-score [14] | PBM binding z-score [15] | PBM binding z-score [16] | PBM binding z-score [17] | PBM binding z-score [18] | PBM binding z-score [19] | PBM binding z-score [20]
1 | ACTATTAGTTGTCTTAGGGCAACCGATACGACGC | 0.119 | 0.0228 | 0.27 | 0.0317 | 0.936 | -0.245 | 0.651 | 0.232 | 0.276 | 0.044 | 0.0563 | 0.447 | 1.35 | 1.18 | 0.545 | -0.171 | 0.0491 | -0.0308 | 0.604 | 0.618
2 | GATACAGGGCCAGCTAGAGGCCAGAGTATGGAAA | -0.612 | -0.872 | -0.883 | -1.08 | -1.43 | -0.738 | 0.208 | -0.6 | -0.543 | -0.645 | -0.745 | -0.681 | -0.858 | -1.22 | -0.793 | -0.72 | -0.244 | -0.464 | -0.203 | 0.56
3 | CCTACTGGGCCATCAGGTCAGTGATATCAACGTT | 0.148 | 0.0376 | 0.047 | 0.311 | -0.379 | 1.91 | 2.01 | 2.42 | 0.364 | 1.92 | 4.12 | 4.95 | -0.457 | 0.096 | 0.501 | 0.376 | -0.631 | 0.801 | -0.59 | 1.77
4 | ATATGTAGGTTACATCCGGGTCATACAGGCTATG | 2.09 | 4.15 | 1.41 | 2.85 | 0.809 | 4.64 | 6.34 | 5.27 | 2.96 | 4.81 | 7.27 | 7.54 | 4.07 | 3.35 | 3.84 | 3.46 | 1.19 | 4.26 | 0.627 | 2.41
5 | CGTCCAAGGTCAAATGTCAGTGAAGAGATGACGG | 7.54 | 5.76 | 1.47 | 4.6 | 2.22 | 6.09 | 6.34 | 6.37 | 3.35 | 5.7 | 3.67 | 4.11 | 0.495 | -0.392 | 2.49 | 4.82 | 1 | 5.67 | 0.72 | 5.38
6 | ATCTGTAGGTTAGCTGGGGTCATTCAGACTAGGC | 3.92 | 6.12 | 3.25 | 4.61 | 1.64 | 4.22 | 2.15 | 3.26 | 0.98 | 2.02 | 2.69 | 2.92 | 1.42 | 1.67 | 2.28 | 6.74 | 4.22 | 6.24 | 1.28 | 3.19
7 | ATCTCTAGGTAAAACTTCAGTGAATCCCGAGGAT | 0.0366 | 0.047 | -0.183 | -0.182 | 0.628 | 0.249 | 0.323 | 0.56 | 0.176 | 0.539 | 1.85 | 1.8 | 1.22 | 0.94 | -0.0625 | -0.0735 | 0.231 | -0.12 | 0.676 | 0.128
